The results in this text go back to PubChem BioAssay (NCATS).

Results filed as inconclusive are left out. The source made the active and inactive calls. Unless noted, calls come from the whole dose curve; as a rule, active = well fitted curve in the direction sought with a large enough effect; inconclusive = small, poorly fitted or top-dose-only effect, or another doubt; inactive = no such curve, though single readings can be large; an effect the other way counts as inactive or inconclusive.

Test [1] concerns the target Lysosomal acid glucosylceramidase (Homo sapiens) (UniProt P04062). Briefly: Glucocerebrosidase-p2 (AID 348; in the data active = potency below about 10 µM; note: potency is the fitted concentration of half-maximal effect). As to conditions: purified GBA, blue fluorogenic substrate, 40 min. In outline: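 Compounds titrated from 0.6 nM upwards against 0.2 nM enzyme in pH 5.9 citric acid/KH2PO4, taurocholate, tween-20; blue fluorogenic substrate 80 uM, 40 min room temperature, stopped and read Ex 365/Em 440 for AC50.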

A short description of test [2]: AP1 Signaling Pathway (AID 357; active = well fitted curve in either direction with a large enough effect, not every such curve was filed as active;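 note: ME-180 reporter cells stimulated with EGF at its EC50 level; % is set by controls: 0 for no effect and ±100 for the full control effect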). The following applies: ME-180 AP-1-bla reporter, EGF-induced, beta-lactamase ratio, 5 h; at 7.69 µM (top of the series) unless noted. In outline: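 AP-1-bla ME-180 cells, Opti-MEM + 0.5% dialyzed FBS, plated overnight 37 °C. Cpd titration + EC50 EGF, 5 h 37 °C. CCF4 2.5 h RT; ex 405, em 460/530 ratio → %activity, AC50.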
The target of test [3] is Cytochrome P450 1A2 (Homo sapiens) (UniProt P05177). Briefly: p450-cyp1a2 (AID 410; calls by dose curve; note: potency is the fitted concentration of half-maximal effect). The following applies: recombinant CYP1A2, luciferin-ME demethylation, luminescence; series mostly up to 57 µM. A digest of the protocol: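 Inhibition was calculated relative to 57 uM furafylline (full inhibition). The reaction used human CYP1A2 at 20nM with Luciferin-ME at its Km, 100uM, driven by an NADPH-regenerating system for 60 min at room temperature.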

Test [4] in a line: NFAT Signaling Pathway (AID 444; active = well fitted curve in either direction with a large enough effect, not every such curve was filed as active;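 note: carbachol stimulus at about its EC50 of 1 µM final; % is set by controls: 0 for no effect and ±100 for the full control effect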). As to conditions: Jurkat NFAT-bla M1, carbachol, beta-lactamase ratio, 5 h; at 7.69 µM (top of the series) unless noted. In outline: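 Jurkat cells with NFAT-driven β-lactamase reporter and co-expressed M1 receptor, stimulated with carbachol (final 1 uM, ~EC50), compound titration, 5 h at 37 °C. CCF4 loaded 1 h at RT; 460/530 nm ratio gave %activity and AC50.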

Test [5] can be described thus: Stat Signaling Pathway (AID 446; active = well fitted curve in either direction with a large enough effect, not every such curve was filed as active;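 note: ME-180 cervical cancer cells given 40 pM IL-6 alongside compound; SIE-controlled beta-lactamase reporter measured as 460/530 nm FRET emission ratio; % is set by controls: 0 for no effect and ±100 for the full control effect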). The following applies: ME-180 SIE beta-lactamase reporter, IL-6 stimulated, 5 h; at 7.69 µM (top of the series) unless noted. A digest of the protocol: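 ME-180 SIE-bla cells; overnight plating; cpd + IL-6 40 pM, 5 h, 37 C; LiveBLAzer 2.5 h RT; 460/530 nm emission ratio. Normalized to 300 pM IL-6 and 125 nM JAK inhibitor controls.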

In test [6] the target is Glucocorticoid receptor (Homo sapiens) (UniProt P04150). Kind of test: GR-GFP Redistribution (AID 450;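 active = compounds whose dose series gives a full or clear partial fitted curve of increased nuclear translocation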; note: potency is the fitted concentration of half-maximal effect). The following applies: U2OS GR-GFP nuclear translocation, laser cytometry, 2 h.
Test [7] has the same target. Kind of test: GR-EFC Redistribution (AID 451; calls by dose curve; note: potency is the fitted concentration of half-maximal effect). The following applies: CHO-K1 GR-EFC translocation, beta-gal luminescence, 2 h. In outline:
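CHO-K1 cells expressing nuclear EA and GR-ED fragments of b-gal; compounds titrated up to 46 uM final, 2 h at 37 C. GR nuclear translocation read as complemented b-gal luminescence after 1 h RT detection.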

In test [8] the target is Mitogen-activated protein kinase 10 (Mus musculus) (UniProt Q61831). Briefly: JNK3 AlphaScreen Assay (AID 530; active = well fitted curve in either direction with a large enough effect, not every such curve was filed as active;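 note: kinase came from lysate of stimulated human HepG2 cells; signal reports phosphorylation of biotinylated GST-cJun 1-79 at Ser73 with 10 µM ATP; % is set by controls: 0 for no effect and ±100 for the full control effect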). As to conditions: JNK3 lysate, c-Jun phosphorylation; series mostly up to 57.1 µM. A digest of the protocol: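 qHTS format: compounds tested as titrations against IL-1beta/TNF-alpha-activated HepG2 lysate JNK3 with biotin-GST-cJun substrate and 10 uM ATP at room temperature. Loss of anti-phospho-cJun AlphaScreen signal indicates inhibition.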

The target in test [9] is 3',5'-cyclic-AMP phosphodiesterase 4B (Homo sapiens) (UniProt Q07343). Kind of test: qHTS Assay for Inhibitors of PDE-IV (AID 607; active = well fitted activation curve with a large enough effect in the main read-out, with a control signal flat, not every such curve was filed as active; note: % of control where 0% means no effect). The following applies: HEK293 ACTOne CNG channel cells, membrane potential fluorescence; series mostly up to 22.9 µM. In outline: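 ACTOne HEK293 cells carry a modified cAMP-gated CNG channel and express endogenous PDE4; plated 1000 cells/well, compounds up to 22.9 uM final. Membrane-potential dye fluorescence (ex 535/em 590) was read; parental cells received 10 uM forskolin + 100 uM RO 20-1724.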
On the technique in general: In qHTS, concentration-response curves come from the screen itself.

Test [10] has as its target Cytochrome P450 3A4 (Homo sapiens) (UniProt P08684). Briefly: qHTS Assay for Activators of Cytochrome P450 3A4 (AID 885). Note: nearly all actives have a fitted effect of over 65% in size. As to conditions: recombinant CYP3A4, Luciferin-PPXE luminescence, 60 min; series mostly up to 57.1 µM. In outline: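 20nM CYP3A4 + 25uM Luciferin-PPXE (=KM), 200mM KPO4; cpd 10 min RT; NADPH regen, 60 min RT; stop w/ detection buffer, 20 min; luminescence. Normalized to 57 uM ketoconazole.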

A short description of test [11]: qHTS Assay for Lipid Storage Modulators (AID 1519; calls by dose curve). As to conditions: Drosophila S3 cells, BODIPY lipid droplet/cell ratio, laser cytometry, cells loaded with oleic acid; for activity change, negative = inhibition: at 57.5 µM (top of the series). In outline: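 Cells seeded at 5,000 per well were treated with compounds over a concentration series and loaded with oleic acid (400 uM, as added). Lipid droplet fluorescence (488 nm excitation, 500-530 nm channel) was read by laser-scanning cytometry and normalized to 20 uM Triacsin C.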

The target in test [12] is Dual specificity protein kinase CLK4 (Homo sapiens) (UniProt Q9HAZ1). Kind of test: qHTS Assay for Inhibitors of CDC-like Kinase 4 (Kinase-Glo Assay) (AID 1770). Note: potency is the fitted concentration of half-maximal effect; nearly all actives have a fitted effect of over 65% in size. The following applies: recombinant Clk4, Kinase-Glo ATP depletion luminescence; series mostly up to 66.7 µM. A digest of the protocol: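 Recombinant human Clk4 (25 nM) phosphorylated RS repeat peptide (100 uM) with 1 uM ATP in Tris pH 7.5/MgCl2/EGTA/DTT/Triton buffer for 4.5 h at room temperature. Residual ATP was quantified by Kinase-Glo luciferase luminescence.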

A short description of test [13]: Primary qHTS for small molecule stabilizers of the endoplasmic reticulum resident proteome: Secreted ER Calcium Modulated Protein (SERCaMP) assay (AID 1508630). Note: % is set by controls: 0 for no effect and ±100 for the full control effect. As to conditions: SH-SY5Y GLuc-SERCaMP (Gaussia luciferase released on ER calcium loss) secretion, thapsigargin, luminescence; series mostly up to 38.4 µM. A digest of the protocol:
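GLuc-SERCaMP-expressing SH-SY5Y cells, pretreated 16 h with compound, are challenged with thapsigargin to empty ER calcium stores; after 4 h, coelenterazine is added directly to the medium and luminescence is imaged.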

The target in test [14] is Dual specificity protein kinase CLK4 (Homo sapiens) (UniProt Q9HAZ1). Briefly: qHTS Assay for Inhibitors of CDC-like Kinase 4 (ADP-Glo Assay) (AID 1771). Note: nearly all actives have a fitted effect of over 70% in size. Note: potency is the fitted concentration of half-maximal effect. As to conditions: recombinant CLK4, ADP-Glo luminescence; series mostly up to 80 µM. A digest of the protocol: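 Kinase reaction: Clk4 at 25 nM, RS repeat peptide substrate at 100 uM, ATP at 1 uM, 1 hr, room temperature. Product ADP detected as luciferase signal via ADP-Glo.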

Test [15] has the same target. Briefly: qHTS Assay for Inhibitors of CDC-like Kinase 4 (ADP-FP Assay) (AID 1795). Note: nearly all actives have a fitted effect of over 60% in size. Note: potency is the fitted concentration of half-maximal effect. The following applies: Transcreener ADP fluorescence polarization; series mostly up to 50 µM. In outline: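 Recombinant human Clk4 (6.25 nM) phosphorylated RS repeat peptide (100 uM) with 1 uM ATP in Tris pH 7.5/MgCl2/EGTA/DTT/Triton buffer for one hour. ADP was quantified by Transcreener competitive fluorescence polarization against an ADP calibration curve.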

The target in test [16] is Ubiquitin carboxyl-terminal hydrolase 1 (Homo sapiens) (UniProt O94782). Kind of test: Inhibitors of USP1/UAF1: Pilot qHTS (AID 504865).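 Note: rhodamine fluorescence freed from ubiquitin-rhodamine substrate followed over time; top concentration of the series differs between compounds; % is set by controls: 0 for no effect and ±100 for the full control effect; nearly all actives have a fitted effect of over 35% in size.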 As to conditions: purified USP1/UAF1, Ub-rhodamine cleavage fluorescence; series mostly up to 54.9 µM. A digest of the protocol: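 USP1/UAF1 complex (1nM) preincubated with compound 15 min at room temperature, then Ub-Rho substrate (150nM final) added. Fluorescence read kinetically at 480/540 nm, 6 reads every 60 seconds. Buffer: 50mM HEPES pH 7.8, 0.5mM EDTA, 0.1 mg/ml BSA, 1mM TCEP, 0.01% Tween-20.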

Test [17] concerns the target Cytochrome P450 3A4 (Homo sapiens) (UniProt P08684). Briefly: qHTS Assay for Inhibitors and Substrates of Cytochrome P450 3A4 (AID 884). Note: potency is the fitted concentration of half-maximal effect; nearly all actives have a fitted effect of over 50% in size. As to conditions: recombinant CYP3A4, Luciferin-PPXE luminescence; series mostly up to 57.1 µM. In outline:
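20 nM human CYP3A4 with 25 uM Luciferin-PPXE (at KM) in 200 mM KPO4, preincubated 10 min with compound; NADPH regeneration started a 60 min RT reaction. Luciferin detected by luminescence, normalized to 57 uM ketoconazole as full inhibition.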

Where [18] appears, read: measured here: cell count channel max response.
Where [19] appears, read: measured here: lipid channel max response.

Cytochrome P450 1A2 (Homo sapiens), sequence (P05177 whole entry, looked up): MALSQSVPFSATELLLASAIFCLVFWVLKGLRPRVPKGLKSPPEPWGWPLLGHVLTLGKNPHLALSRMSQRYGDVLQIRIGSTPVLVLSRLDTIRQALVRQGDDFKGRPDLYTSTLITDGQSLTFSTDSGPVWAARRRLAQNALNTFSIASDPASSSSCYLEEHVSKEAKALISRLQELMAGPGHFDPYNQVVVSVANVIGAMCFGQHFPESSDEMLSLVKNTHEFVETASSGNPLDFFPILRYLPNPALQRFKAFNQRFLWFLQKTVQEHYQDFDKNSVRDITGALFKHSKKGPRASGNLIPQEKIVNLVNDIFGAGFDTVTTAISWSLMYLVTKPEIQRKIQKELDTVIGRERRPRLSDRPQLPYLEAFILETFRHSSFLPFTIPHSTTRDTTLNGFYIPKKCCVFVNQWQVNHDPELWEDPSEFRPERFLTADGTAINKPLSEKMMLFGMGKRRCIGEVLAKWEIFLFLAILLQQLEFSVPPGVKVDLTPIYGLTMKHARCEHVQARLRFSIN
Lysosomal acid glucosylceramidase (Homo sapiens), sequence (P04062 whole entry, looked up): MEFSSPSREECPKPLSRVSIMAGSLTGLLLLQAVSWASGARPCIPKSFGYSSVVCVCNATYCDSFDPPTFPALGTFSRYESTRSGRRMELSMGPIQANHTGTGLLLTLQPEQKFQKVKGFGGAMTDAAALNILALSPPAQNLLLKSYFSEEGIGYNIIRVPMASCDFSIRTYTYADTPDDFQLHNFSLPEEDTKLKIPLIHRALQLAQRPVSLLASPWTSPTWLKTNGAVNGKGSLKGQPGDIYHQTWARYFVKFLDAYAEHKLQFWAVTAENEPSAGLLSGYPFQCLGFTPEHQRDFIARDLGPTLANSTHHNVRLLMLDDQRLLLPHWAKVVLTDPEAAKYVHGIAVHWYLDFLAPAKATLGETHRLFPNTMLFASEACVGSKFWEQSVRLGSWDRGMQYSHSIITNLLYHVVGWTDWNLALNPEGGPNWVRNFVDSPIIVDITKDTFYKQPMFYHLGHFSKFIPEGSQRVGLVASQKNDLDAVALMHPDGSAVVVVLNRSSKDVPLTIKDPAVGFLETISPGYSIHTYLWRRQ
Dual specificity protein kinase CLK4 (Homo sapiens), sequence (Q9HAZ1 whole entry, looked up): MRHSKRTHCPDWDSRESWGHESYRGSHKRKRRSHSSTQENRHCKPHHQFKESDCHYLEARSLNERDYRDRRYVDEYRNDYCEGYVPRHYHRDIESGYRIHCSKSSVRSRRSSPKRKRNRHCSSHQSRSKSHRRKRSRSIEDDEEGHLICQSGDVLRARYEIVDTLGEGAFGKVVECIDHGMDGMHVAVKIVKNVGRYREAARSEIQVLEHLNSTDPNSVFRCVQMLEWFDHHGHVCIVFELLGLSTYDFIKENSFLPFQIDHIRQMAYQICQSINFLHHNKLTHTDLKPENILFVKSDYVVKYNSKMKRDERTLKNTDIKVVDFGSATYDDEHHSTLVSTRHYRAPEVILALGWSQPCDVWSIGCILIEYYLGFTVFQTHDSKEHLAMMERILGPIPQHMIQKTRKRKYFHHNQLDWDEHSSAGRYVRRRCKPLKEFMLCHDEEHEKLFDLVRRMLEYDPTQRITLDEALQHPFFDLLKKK
3',5'-cyclic-AMP phosphodiesterase 4B (Homo sapiens), sequence (Q07343 whole entry, looked up): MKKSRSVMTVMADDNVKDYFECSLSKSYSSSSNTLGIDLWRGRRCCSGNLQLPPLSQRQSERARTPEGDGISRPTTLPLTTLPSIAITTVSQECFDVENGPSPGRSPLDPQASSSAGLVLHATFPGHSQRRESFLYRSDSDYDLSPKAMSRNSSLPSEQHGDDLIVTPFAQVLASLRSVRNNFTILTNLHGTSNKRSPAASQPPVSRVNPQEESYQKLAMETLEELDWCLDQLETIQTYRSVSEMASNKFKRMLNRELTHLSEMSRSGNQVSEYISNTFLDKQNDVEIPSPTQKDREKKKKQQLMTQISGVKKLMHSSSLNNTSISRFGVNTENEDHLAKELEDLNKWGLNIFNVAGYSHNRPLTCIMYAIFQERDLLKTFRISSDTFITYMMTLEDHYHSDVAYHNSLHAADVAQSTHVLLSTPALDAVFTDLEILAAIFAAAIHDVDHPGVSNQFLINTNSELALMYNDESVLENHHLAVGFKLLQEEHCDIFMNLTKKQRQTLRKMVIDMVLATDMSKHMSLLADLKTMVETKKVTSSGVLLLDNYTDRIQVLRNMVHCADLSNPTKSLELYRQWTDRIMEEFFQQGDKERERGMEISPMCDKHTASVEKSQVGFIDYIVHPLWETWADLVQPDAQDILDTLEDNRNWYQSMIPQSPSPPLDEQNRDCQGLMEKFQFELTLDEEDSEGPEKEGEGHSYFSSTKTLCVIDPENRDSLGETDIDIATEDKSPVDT
Ubiquitin carboxyl-terminal hydrolase 1 (Homo sapiens), sequence (O94782 whole entry, looked up): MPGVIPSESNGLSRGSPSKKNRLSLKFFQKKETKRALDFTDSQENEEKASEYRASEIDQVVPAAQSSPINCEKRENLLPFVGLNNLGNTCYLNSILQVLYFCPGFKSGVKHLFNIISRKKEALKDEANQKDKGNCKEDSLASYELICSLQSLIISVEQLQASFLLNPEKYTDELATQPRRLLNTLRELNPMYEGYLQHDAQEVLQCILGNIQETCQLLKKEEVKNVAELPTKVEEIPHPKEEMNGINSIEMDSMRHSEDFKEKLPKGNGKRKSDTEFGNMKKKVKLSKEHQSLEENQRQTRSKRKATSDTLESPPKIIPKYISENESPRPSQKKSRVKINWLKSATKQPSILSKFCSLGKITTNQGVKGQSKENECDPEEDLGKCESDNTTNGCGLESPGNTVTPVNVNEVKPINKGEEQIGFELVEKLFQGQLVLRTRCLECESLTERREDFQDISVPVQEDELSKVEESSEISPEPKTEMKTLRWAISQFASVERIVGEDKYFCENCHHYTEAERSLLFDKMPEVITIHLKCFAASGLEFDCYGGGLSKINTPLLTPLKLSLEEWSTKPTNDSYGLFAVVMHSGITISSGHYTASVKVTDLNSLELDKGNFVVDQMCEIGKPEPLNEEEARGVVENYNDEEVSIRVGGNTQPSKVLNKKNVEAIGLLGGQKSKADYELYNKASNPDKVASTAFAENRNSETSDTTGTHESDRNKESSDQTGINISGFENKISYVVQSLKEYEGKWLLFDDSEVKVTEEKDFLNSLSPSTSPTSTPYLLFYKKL
Cytochrome P450 3A4 (Homo sapiens), sequence (P08684 whole entry, looked up): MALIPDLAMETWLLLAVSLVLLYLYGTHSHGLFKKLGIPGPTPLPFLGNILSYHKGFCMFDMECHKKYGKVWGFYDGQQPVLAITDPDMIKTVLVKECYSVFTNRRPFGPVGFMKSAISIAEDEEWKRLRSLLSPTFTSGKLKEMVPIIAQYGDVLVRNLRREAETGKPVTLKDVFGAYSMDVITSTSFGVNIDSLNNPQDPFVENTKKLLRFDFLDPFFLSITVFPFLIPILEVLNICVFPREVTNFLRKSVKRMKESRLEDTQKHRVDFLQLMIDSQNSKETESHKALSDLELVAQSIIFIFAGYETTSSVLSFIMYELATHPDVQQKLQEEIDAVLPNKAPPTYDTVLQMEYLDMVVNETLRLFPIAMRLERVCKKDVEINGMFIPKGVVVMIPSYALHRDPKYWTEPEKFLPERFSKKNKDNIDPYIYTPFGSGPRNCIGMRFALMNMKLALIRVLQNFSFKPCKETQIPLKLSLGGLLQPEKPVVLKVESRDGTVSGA
Glucocorticoid receptor (Homo sapiens), sequence (P04150 whole entry, looked up): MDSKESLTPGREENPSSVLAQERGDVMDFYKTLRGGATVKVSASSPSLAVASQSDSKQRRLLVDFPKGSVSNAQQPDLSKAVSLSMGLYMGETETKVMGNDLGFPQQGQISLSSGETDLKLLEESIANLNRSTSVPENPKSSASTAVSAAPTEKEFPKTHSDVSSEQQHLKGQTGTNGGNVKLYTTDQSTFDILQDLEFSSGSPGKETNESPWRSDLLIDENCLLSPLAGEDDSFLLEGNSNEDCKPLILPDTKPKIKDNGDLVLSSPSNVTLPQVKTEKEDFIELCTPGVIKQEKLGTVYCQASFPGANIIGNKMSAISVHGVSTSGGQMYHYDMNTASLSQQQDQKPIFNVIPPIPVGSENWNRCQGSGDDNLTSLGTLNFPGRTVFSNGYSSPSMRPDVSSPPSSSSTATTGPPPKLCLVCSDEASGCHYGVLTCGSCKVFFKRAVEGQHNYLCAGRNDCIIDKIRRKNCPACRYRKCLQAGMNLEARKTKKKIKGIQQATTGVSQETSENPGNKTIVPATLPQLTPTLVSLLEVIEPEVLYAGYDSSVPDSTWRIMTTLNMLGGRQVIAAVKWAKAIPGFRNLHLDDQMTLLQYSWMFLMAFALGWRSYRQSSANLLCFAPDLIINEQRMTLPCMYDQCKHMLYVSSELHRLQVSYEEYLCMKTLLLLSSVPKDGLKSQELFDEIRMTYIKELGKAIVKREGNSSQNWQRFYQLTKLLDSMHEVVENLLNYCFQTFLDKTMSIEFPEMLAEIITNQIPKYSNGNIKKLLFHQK

`COc1cccc(-c2cc(N(C)Cc3ccco3)ncn2)c1`: the Potency in [1] is > 11.4 µM (inactive); in test [3], 0.794 µM (active); in test [6] it was > 46 µM (inactive); in test [7] it was > 46 µM (inactive); in [12], 12.6 µM (active). For the same molecule, the activity change, negative = inhibition in test [2] was 22.2% (inactive); in test [4] it was -17.2% (inactive); in test [11], 8.28% (inactive). Further, in [5], the activity, negative = inhibition was -2% (inactive). Besides, in test [8], the outcome was inactive. For the same molecule, the Potency entry in test [9], in [10] and in test [13] was “inactive” each time. In addition, the max response in test [11] (setting [18]) came out at 20.9%; in test [11] (setting [19]), 28.5%.
Regarding `COCCn1c(=O)cnc2cnc(N3CCN(C)CC3)nc21`, the figures for the Potency in [1], in test [6] and in test [7] were > 11.4 µM (inactive), > 9.22 µM (inactive) and > 46 µM (inactive), respectively. The activity change, negative = inhibition is -13.3% (inactive) in test [2], -29.3% (inactive) in [4] and 0.388% (inactive) in test [11]. The activity, negative = inhibition in test [5] is -12.7% (inactive). Besides, the call in test [8] was inactive. Besides, the Potency entry in [9], in test [14], in test [15], in [16] and in test [13] was “inactive” each time. Also, the max response in test [11] (setting [18]) came out at 4.53%; in test [11] (setting [19]), 3.72%.
Regarding `COCCNc1cc(-c2ccccc2C)ncn1`, the Potency in test [1] was > 11.4 µM (inactive); in [3], 15.8 µM (active); in test [6], > 46 µM (inactive); in test [7] it was > 46 µM (inactive); in [12], 12.6 µM (active). Besides, the activity change, negative = inhibition in test [2] is 5.04% (inactive); in test [4], 5.56% (inactive); in test [11], 6.88% (inactive). In test [5], the activity, negative = inhibition is 13.1% (inactive). For the same molecule, the result in test [8] was inactive. Moreover, the Potency entry in test [9] and in test [13] was “inactive” each time. Moreover, the max response in test [11] (setting [18]) was 3.79%; in [11] (setting [19]), 8.94%.
Consider `c1csc(CNc2cc(-c3ccoc3)ncn2)c1`, for which the Potency in test [1] is > 11.4 µM (inactive); in test [3], 2 µM (active); in [6], > 46 µM (inactive); in test [7], > 46 µM (inactive); in test [14] it was 35.5 µM (active). In addition, the activity change, negative = inhibition is -0.901% (inactive) in [2], -2.52% (inactive) in test [4] and 5.83% (inactive) in test [11]. The activity, negative = inhibition in test [5] is 3.9% (inactive). Further, the molecule was called inactive in test [8]. Also, the Potency result in test [9], in test [10], in test [15], in test [16] and in test [13] was “inactive” throughout. The max response in [11] (setting [18]) amounted to 26.5%; in test [11] (setting [19]) it was 29.6%.
As for `COc1cccc(Cn2c(=O)c(-c3cccs3)nc3cnc(N(C)C)nc32)c1`, the Potency in test [1] is > 11.4 µM (inactive); in test [3], 15.8 µM (active); in test [6], > 9.22 µM (inactive); in [7], > 46 µM (inactive). Also, the activity change, negative = inhibition in [2] was -9.34% (inactive); in [4], 23.2% (inactive); in [11], 3.91% (inactive). Besides, in [5], the activity, negative = inhibition is 11.2% (inactive). Moreover, the molecule was classed as inactive in [8]. The Potency result in test [9], in test [10], in [14], in test [15], in [16] and in test [13] was “inactive” each time. Moreover, the max response in test [11] (setting [18]) was determined as 25.6%; in test [11] (setting [19]), 27.3%.
On to `COc1ccc(Oc2ncc3nc(C)c(=O)n(-c4ccccc4)c3n2)cc1`, for which the Potency in test [1] was > 11.4 µM (inactive); in test [3] it was 7.94 µM (active); in test [6], > 9.22 µM (inactive); in [7] it was > 46 µM (inactive); in test [17] it was 5.01 µM (active). Further, the activity change, negative = inhibition in test [2] was -15.8% (inactive); in test [4] it was -10.3% (inactive); in test [11], 6.06% (inactive). In addition, the activity, negative = inhibition in [5] is -5.69% (inactive). Moreover, the outcome in [8] was inactive. In addition, the Potency entry in test [9], in test [10], in [14], in test [15], in [16] and in test [13] was “inactive” throughout. The max response in [11] (setting [18]) is 10.7%; in test [11] (setting [19]), 17.1%.
Turning to `CS(=O)(=O)Nc1cccc(-c2ccc3ncnc(NC4CCNCC4)c3c2)c1`, the Potency was > 11.4 µM (inactive) in test [1]; > 46 µM (inactive) in test [6]; > 46 µM (inactive) in [7]; 7.08 µM (active) in test [14]; 11.2 µM (active) in [15]. The activity change, negative = inhibition in test [2] is 6.55% (inactive); in test [4], 0.249% (inactive); in test [11], 4.99% (inactive). Besides, the activity, negative = inhibition in test [5] is 4.8% (inactive). Besides, the call in test [8] was inactive. Moreover, the Potency entry in test [9], in [16] and in test [13] was “inactive” throughout. Also, the values for the max response in test [11] (setting [18]) and in [11] (setting [19]) were 3.42% and 11%, respectively.
